About 83,000 compounds went through this panel and 20% of them were active in at least one assay; those are over-represented in the sample as a whole.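 The endpoint reported here, percent growth, reads 100 for growth as untreated, 0 for no net growth and -100 for all cells dead.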 Calls of active or inactive are those of the source. Rule for the calls: active = growth percent below 10; inactive = the rest.
Tests used:
Test in all cases: NCI-60 one-dose screen, 48 h (100 = growth as untreated, 0 = no growth, -100 = all killed)
Conditions in all cases: 10 µM unless noted
SK-MEL-2 melanoma = system: SK-MEL-2 melanoma
EKVX NSCLC = system: EKVX NSCLC
SN12C renal = system: SN12C renal
TK-10 renal = system: TK-10 renal
ACHN renal = system: ACHN renal
A498 renal = system: A498 renal
CCRF-CEM leukemia = system: CCRF-CEM leukemia
MOLT-4 leukemia = system: MOLT-4 leukemia
UO-31 renal = system: UO-31 renal
CAKI-1 renal = system: CAKI-1 renal

Measured: growth

COc1ccc2c(c1)O/C(=C\c1cccc(OCC(=O)Nc3nc4c(s3)CCCC4)c1)C2=O
active: CCRF-CEM leukemia -67.9%
inactive: SK-MEL-2 melanoma 82.5% | EKVX NSCLC 90.2% | SN12C renal 53.8% | TK-10 renal 115% | ACHN renal 97.4% | A498 renal 88.8% | MOLT-4 leukemia 25.3%

CNC(=O)c1cc(Oc2ccc(NC(=O)Nc3ccc(Cl)c(SC)c3)c(F)c2)ccn1
inactive: SK-MEL-2 melanoma 21.6% | EKVX NSCLC 32.4% | UO-31 renal 42.6% | TK-10 renal 55.3% | ACHN renal 52.6% | CAKI-1 renal 70.1% | A498 renal 41.3% | CCRF-CEM leukemia 40.7% | MOLT-4 leukemia 22.8%

CC(=O)c1cc2c(N)c(C(=O)Nc3cccc4ccccc34)sc2nc1C
inactive: SK-MEL-2 melanoma 36.5% | EKVX NSCLC 46.4% | SN12C renal 40.9% | TK-10 renal 56.2% | ACHN renal 47.6% | A498 renal 13.6% | MOLT-4 leukemia 24%
active: CCRF-CEM leukemia 6.95%

CN(C)S(=O)(=O)c1ccc(S(=O)(=O)Nc2cccc(Cl)c2N2CCCCC2)cc1
inactive: SK-MEL-2 melanoma 73.8% | EKVX NSCLC 68.2% | SN12C renal 83% | TK-10 renal 102% | ACHN renal 75.3% | CAKI-1 renal 31.6% | A498 renal 103% | CCRF-CEM leukemia 75% | MOLT-4 leukemia 68.9%

O=C1CC(=NCC(=O)n2c(-c3ccccc3)nc3ccccc32)NN1
inactive: SK-MEL-2 melanoma 98.7% | EKVX NSCLC 77.5% | SN12C renal 99% | TK-10 renal 155% | ACHN renal 93.3% | CAKI-1 renal 75.9% | A498 renal 56.1% | CCRF-CEM leukemia 107% | MOLT-4 leukemia 103%

Cc1cc2nc3[nH]c4ccccc4c3nc2cc1C
inactive: SK-MEL-2 melanoma 104% | EKVX NSCLC 79.3% | SN12C renal 83.4% | TK-10 renal 107% | ACHN renal 91.9% | A498 renal 121% | CCRF-CEM leukemia 76.2% | MOLT-4 leukemia 89.7%

COc1ccc(-c2cc(Nc3ccnc(N4CCOCC4)n3)on2)cc1
active: A498 renal -0.776%
inactive: SK-MEL-2 melanoma 42% | EKVX NSCLC 50.9% | SN12C renal 47.2% | TK-10 renal 69.1% | ACHN renal 44.9% | CAKI-1 renal 51.8% | CCRF-CEM leukemia 17.2% | MOLT-4 leukemia 21.2%

CC(=O)c1nc2ccccc2n1CC(=O)c1cccc(Cl)c1
active: CAKI-1 renal 5.79% | CCRF-CEM leukemia 5.08% | MOLT-4 leukemia 4.87%
inactive: SK-MEL-2 melanoma 61.9% | EKVX NSCLC 17.1% | SN12C renal 31.9% | TK-10 renal 34.3% | ACHN renal 51.3% | A498 renal 88.5%

COc1ccc(CN2c3ccccc3Oc3ccccc32)cc1O
active: SK-MEL-2 melanoma -6.69%
inactive: EKVX NSCLC 35% | UO-31 renal 32.5% | TK-10 renal 64.4% | ACHN renal 36.1% | CAKI-1 renal 39.4% | A498 renal 106% | CCRF-CEM leukemia 12.5% | MOLT-4 leukemia 24.9%

O=c1oc2c(C(F)(F)F)cccc2cc1-c1csc(Nc2ccc(OCCF)cc2)n1
inactive: SK-MEL-2 melanoma 18% | EKVX NSCLC 38% | UO-31 renal 40.3% | TK-10 renal 59.7% | ACHN renal 23.2% | CAKI-1 renal 12.2% | MOLT-4 leukemia 15.8%
active: A498 renal -9.67% | CCRF-CEM leukemia 5.28%

CC/C=C\C/C=C\C[C@H]1C/C=C2/C(=O)C=C[C@@H]2C/C=C\CCC(=O)O1
inactive: EKVX NSCLC 31.4% | CAKI-1 renal 14.5% | A498 renal 20.7%
active: SK-MEL-2 melanoma -56.9% | UO-31 renal -49.7% | TK-10 renal 7.69% | ACHN renal -78.9% | CCRF-CEM leukemia -5.47% | MOLT-4 leukemia 2.83%

CCCCC[C@H]1C/C=C2/C(=O)C=C[C@@H]2C/C=C\CCCC(=O)O1
active: SK-MEL-2 melanoma -75.9% | EKVX NSCLC -18% | UO-31 renal -96.5% | TK-10 renal -59.4% | ACHN renal -91% | CAKI-1 renal 8.56% | A498 renal -61.1% | CCRF-CEM leukemia -0.835% | MOLT-4 leukemia -3.81%

CCOC(=O)c1sc(Nc2ccc(Cl)cc2)nc1C
inactive: TK-10 renal 26.5% | ACHN renal 14.3% | CAKI-1 renal 10.4% | CCRF-CEM leukemia 17.8% | MOLT-4 leukemia 10.7%
active: SK-MEL-2 melanoma -0.883% | EKVX NSCLC 7.71% | UO-31 renal -9.64% | A498 renal -32.9%

O=c1cc(/C(=C2/C=CC=N2)c2ccc[nH]2)c2cc(Cl)ccc2o1
inactive: SK-MEL-2 melanoma 62.4% | EKVX NSCLC 44.8% | UO-31 renal 41% | TK-10 renal 63% | ACHN renal 48% | CAKI-1 renal 55.7% | A498 renal 10.8% | CCRF-CEM leukemia 28.3%
active: MOLT-4 leukemia 7.2%

COc1cc(-c2nc(C(=O)NCC(=O)NO)nn2-c2ccc(Cl)cc2)cc(OC)c1OC
inactive: SK-MEL-2 melanoma 95.4% | EKVX NSCLC 103% | UO-31 renal 83.5% | TK-10 renal 96.9% | ACHN renal 98.9% | CAKI-1 renal 89.3% | A498 renal 110% | CCRF-CEM leukemia 107% | MOLT-4 leukemia 97.4%

COc1cc2c(cc1O)CC[C@@H]1[C@@H]2CC[C@]2(C)[C@@H](OCCCN(C)C)CC[C@@H]12
inactive: CAKI-1 renal 10.9%
active: SK-MEL-2 melanoma -85.9% | EKVX NSCLC 0.0282% | UO-31 renal -79.6% | TK-10 renal -6.67% | ACHN renal -62.8% | A498 renal -53.6% | CCRF-CEM leukemia -7.19% | MOLT-4 leukemia -21.1%

CNC(=O)c1cc(Oc2ccc(NC(=O)Nc3ccc(Cl)c(OC(F)(F)F)c3)c(F)c2)ccn1
inactive: SK-MEL-2 melanoma 14.4% | EKVX NSCLC 26.2% | UO-31 renal 23% | TK-10 renal 37.3% | ACHN renal 28.2% | CAKI-1 renal 45.8% | A498 renal 36.9% | CCRF-CEM leukemia 30.1% | MOLT-4 leukemia 20.2%

c1ccc2[nH]c(-c3ccc(Nc4nc(N5CCCC5)nc5[nH]ncc45)cc3)nc2c1
inactive: A498 renal 94.5%
active: SK-MEL-2 melanoma -48.1% | EKVX NSCLC -8.31% | UO-31 renal -27.1% | TK-10 renal -6.9% | ACHN renal -58.3% | CAKI-1 renal -22.3% | CCRF-CEM leukemia -29.7% | MOLT-4 leukemia -44.1%

COc1ccc2c(c1)CC/C(=C\c1cncc(Br)c1)C2=O
inactive: SK-MEL-2 melanoma 95.1% | EKVX NSCLC 99.2% | UO-31 renal 96.5% | TK-10 renal 85% | ACHN renal 84.9% | CAKI-1 renal 86.6% | A498 renal 96.5% | CCRF-CEM leukemia 13.5% | MOLT-4 leukemia 83.5%

C=C1C(=O)O[C@H]2[C@H]1CC/C(COC(=O)NCCc1ccc(OC)c(OC)c1)=C\CC[C@@]1(C)O[C@@H]21
active: ACHN renal 8.5% | CCRF-CEM leukemia -8.78%
inactive: SK-MEL-2 melanoma 83% | EKVX NSCLC 71.5% | UO-31 renal 43% | TK-10 renal 36% | CAKI-1 renal 45.2% | A498 renal 81.3% | MOLT-4 leukemia 43.6%

O=C1c2c(O)cc(O)cc2-c2c(-c3ccc(O)cc3)oc3cc(O)cc1c23
active: ACHN renal 9.27% | CCRF-CEM leukemia 6.03% | MOLT-4 leukemia 1.37%
inactive: SK-MEL-2 melanoma 72.3% | EKVX NSCLC 62.2% | UO-31 renal 12.7% | TK-10 renal 63.4% | CAKI-1 renal 33% | A498 renal 62.5%

CCOc1ccc(-n2nc(C(=O)Nc3ccccc3)nc2-c2cc(OC)c(OC)c(OC)c2)cc1
inactive: SK-MEL-2 melanoma 37.7% | EKVX NSCLC 53.2% | UO-31 renal 37.7% | TK-10 renal 72.4% | ACHN renal 62.8% | CAKI-1 renal 51.6% | A498 renal 10.3% | CCRF-CEM leukemia 50.8% | MOLT-4 leukemia 42.9%

COc1cccc2c1C(=O)c1c(O)c3c(c(O)c1C2=O)C[C@](O)(C(=O)CO)C[C@H]3O[C@@H]1C[C@@H](NC(=O)CCCN(C)C2(c3ccc(F)cc3)CC3CCC2C3)[C@H](O)[C@@H](C)O1 (stereo partly drawn)
inactive: SK-MEL-2 melanoma 47.1% | UO-31 renal 71.7% | TK-10 renal 54.6% | CAKI-1 renal 61.9% | A498 renal 52.5%
active: EKVX NSCLC -46.3% | ACHN renal -86% | CCRF-CEM leukemia -29% | MOLT-4 leukemia -37%

CC(=O)O[C@H]1C(=O)[C@@]2(C)[C@H]([C@H](OC(=O)c3ccccc3)[C@]3(O)C[C@H](OC(=O)[C@H](OC(=O)CCC(=O)OC4CCC(S/N=C(N)/N=C(\N)N(C)C)CC4)[C@@H](NC(=O)c4ccccc4)c4ccccc4)C(C)=C1C3(C)C)[C@]1(OC(C)=O)CO[C@@H]1C[C@@H]2O (stereo partly drawn)
inactive: SK-MEL-2 melanoma 12.8% | EKVX NSCLC 37.3% | UO-31 renal 47.3% | TK-10 renal 48.9% | CAKI-1 renal 25.5% | A498 renal 26.7% | CCRF-CEM leukemia 17.5% | MOLT-4 leukemia 22.5%

Cc1ccc2oc(=O)cc(C3c4ccc([nH]4)C(c4cc(=O)oc5ccc(C)cc45)c4ccc([nH]4)C(c4cc(=O)oc5ccc(C)cc45)c4ccc([nH]4)C(c4cc(=O)oc5ccc(C)cc45)c4ccc3[nH]4)c2c1 (stereo not drawn)
active: SK-MEL-2 melanoma -73.1% | EKVX NSCLC -19.3% | UO-31 renal -24.7% | TK-10 renal -22.2% | ACHN renal -18.6% | CAKI-1 renal -13.6% | A498 renal -81.1% | CCRF-CEM leukemia -18% | MOLT-4 leukemia -22.4%

COc1ccc2c(c1)C(=O)/C(=C/c1ccccn1)CC2
inactive: SK-MEL-2 melanoma 81.3% | EKVX NSCLC 92.5% | UO-31 renal 90% | TK-10 renal 55.7% | ACHN renal 54.1% | CAKI-1 renal 74.4% | A498 renal 120% | MOLT-4 leukemia 21.5%
active: CCRF-CEM leukemia -6.73%

NC(=NCCCOc1ccc(Cl)cc1)Nc1ccc(Cl)cc1
active: ACHN renal 2.74% | A498 renal -12% | CCRF-CEM leukemia 6.02% | MOLT-4 leukemia 4.83%
inactive: SK-MEL-2 melanoma 24.1% | EKVX NSCLC 44.4% | UO-31 renal 37% | TK-10 renal 45.8% | CAKI-1 renal 19.3%

COc1ccc(-c2nc(SCC(=O)Nc3ccc(C(=O)/C=C/c4ccc(Cl)cc4)cc3)[nH]c(=O)c2C#N)cc1
inactive: SK-MEL-2 melanoma 100% | EKVX NSCLC 95.7% | UO-31 renal 89.1% | TK-10 renal 102% | ACHN renal 98.9% | CAKI-1 renal 82.8% | A498 renal 101% | CCRF-CEM leukemia 94.2% | MOLT-4 leukemia 84.4%

Reference: PubChem BioAssay (NCI)
